# High-throughput results: PubChem BioAssay, Broad Institute
# CFTR F508del cor – correctors of CFTR F508del function in bronchial epithelial cells; CFBE cells, YFP halide quenching; stimulated with forskolin plus potentiator P3; % fluorescence drop versus neutral controls; activity (quench increase), % at 7.58 µM; actives 0.36% (n = 350,000); AID 720511;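 active = mean added fluorescence quench of at least 8% versus neutral control, with both replicates also reaching 8%; inconclusive = only one of the mean or replicate conditions met; inactive = mean below 8% and not both replicates reaching 8%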;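 also: cells transiently co-express mutant CFTR-F508del with the halide-sensitive YFP; corrector assay measuring rescue of mutant channel to the surface after 24 h compound exposure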
# PAX8 reporter – inhibitors of PAX8 transcriptional activity in RMG-I cells | RMG-I TPO-luciferase reporter, SteadyGlo, 24 h | actives 1.2% (n = 360,000) | inhibition, % at 12.6 µM | AID 652154;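 active = mean replicate inhibition at least 60% with every replicate also reaching 60%; inconclusive = only one of the two criteria is met; inactive = mean below 60% and not all replicates reaching 60%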;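 also: luciferase light reporting Pax8 driven TPO promoter activity; plate controls were median of neutral control wells for no effect and mitoxantrone controls for full effect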
# HIV Env fusion – inhibitors of HIV Env-mediated cell fusion; HeLa-JRFL Env/CEM21 cell fusion, luciferase; inhibition, % at 12.3 µM; actives 1.1% (n = 360,000);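 active = mean replicate inhibition score of at least 50 and every replicate individually at or above 50; inconclusive = only one of the two criteria met; inactive = mean below 50 and not all replicates reaching 50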;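 also: 0% = plate neutral controls and 100% = maraviroc near 300 nM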
# GSIS activator – primary screen for activators of insulin secretion dependent on glucose, INS-1E cells, GLuc reporter luminescence; INS-1E GLuc reporter insulin secretion, 2-3 h; activation, % at 16.6 µM; actives 0.61% (n = 370,000); AID 743287;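 active = lowest replicate activation of at least 40%, so every replicate reaches that level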;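 also: 0% = median of neutral control wells and 100% = median of IBMX positive control wells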
# EWS-Fli inh – inhibitors of EWS/Fli oncoprotein transcriptional activity; actives 0.67% (n = 350,000); A673 NR0B1-luciferase reporter, viability-normalised; AID 651661; inhibition, % at 12.6 µM;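 active = mean inhibition of at least 50% after viability correction, with every replicate also passing that limit; inconclusive = mean reaches 50% but only one of two replicates passes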;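 also: firefly luciferase signal divided by Alamar Blue viability fluorescence both relative to DMSO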
# PGC1a acetyl inh – PGC1a acetylation modulation, inhibitor mode | U2OS PGC1a acetylation, AlphaScreen anti-acetyl-lysine; with virally co-expressed GCN5 acetyltransferase | inhibition, % at 15.6 µM | actives 0.17% (n = 350,000) | AID 651687;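 active = every replicate shows inhibition of at least 40%; inconclusive = mean inhibition at least 40% but some replicate below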;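 also: 0% = neutral control wells and 100% = positive control wells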
# DNA binder FP – DNA binding small molecules | AC35, µM (highest dose often 68 µM), for inactives: at the top dose activity change, negative = DNA binding | actives 2% (n = 640) | shares compounds with EWS-Fli inh | salmon sperm DNA acridine orange fluorescence polarization;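 active = fitted curve reaches a 35% signal fall AC35 below twice the sample's top valid tested dose, actives reach about 48 µM in these data; inactive = the rest, including activity in the rising direction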;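 also: lower polarization ratio signals compound binding to DNA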
# Active calls of the source: *; ? = inconclusive; . = no result given; ! = not active in a repeat; [ ] = another dose, or the depositor's remark. Hits are enriched below; roughly 2.7% of the tested compounds scored in any of these assays.
SMILES,CFTR F508del cor,PAX8 reporter,HIV Env fusion,GSIS activator,EWS-Fli inh,PGC1a acetyl inh,DNA binder FP
C[C@H]1CN([C@@H](C)CO)C(=O)c2cc(C#CC3CC3)cnc2O[C@H]1CN(C)S(=O)(=O)c1cccc(F)c1,-4,.,21[16.7 µM],-6,1,-9,.
Cc1ccc(S(=O)(=O)N(C)C[C@H]2Oc3c(NC(=O)c4ccc(-c5nccs5)cc4)cccc3C(=O)N([C@H](C)CO)C[C@@H]2C)cc1,0,-15,0[16.7 µM],-6,5,-4,.
Cc1ccc(NC(=O)COC(=O)c2ccc(OC(F)F)cc2)cc1S(=O)(=O)N1CCCCC1,0,-12,.,-5,3,.,.
CCN(CC)c1ccc(C2NC(=O)c3ccccc3N2)cc1 (stereo unspecified),-5,?,26,3,62*,-9,6%
CCc1ccc(CN(C)C(=O)c2cc(COc3ccc(-n4cncn4)cc3)on2)cc1,-1,-6,9,-7,-10,2,.
CC(=NNc1cc(C)c2ccccc2n1)c1ccccn1,6,95*,-309,9,64*,.,-2%
Cc1[nH]c(=O)[nH]c(=O)c1S(=O)(=O)NCC12CC3CC(CC(C3)C1)C2,.,4,-25,.,.,.,.
CC(C)c1ccc(OCc2cccc(C(=O)N/N=C/c3cccnc3)c2)cc1,-2,30,.,-7,80*,3,-4%
C[C@H](CO)N1C[C@H](C)[C@@H](CN(C)Cc2ccccn2)Oc2cc(C3=CCCC3)ccc2S1(=O)=O,-4,17,.,6,17,-7,.
COc1ccccc1NC(=O)N1CCCCN2[C@H](CO)[C@H](c3ccc(-c4cccc(C)c4)cc3)[C@H]2C1,1,104*,.,-19,61*,-3,-6%
CCc1nc(N)nc(N)c1-c1ccc(Cl)c(N=[N+]=[N-])c1,-5,16,44,50*,67*!,0,-7%
O=C(C[C@@H]1CC[C@@H]2[C@H](COC[C@@H](O)CN2S(=O)(=O)c2ccc(F)cc2)O1)NCc1ccc(Cl)c(Cl)c1,-1,21,.,-17,76*,-3,-16%
CN(C)c1ccc2c(c1)[C@H]1C[C@H](CC(=O)NCc3ccccc3)O[C@H](CO)[C@H]1O2,4,-3,29[16.7 µM],-1,0,-2,.
CCc1cccc2c(C(=O)CN3C(=O)NC4(CCCCC4)C3=O)c[nH]c12,5,50,19,-19,51*,.,9%
C[C@H]1CN([C@@H](C)CO)C(=O)c2cc(-c3ccc(C#N)cc3)cnc2O[C@@H]1CN(C)Cc1ccccn1,0,.,28[16.7 µM],6,-5,-7,.
C/C(=N\Nc1cccc2cccnc12)c1ccccn1,2,-63,-240,2,61*,.,-1%
Cc1ccc(Cc2c(-c3ccc(Cl)cc3)nc3cc(C)c(Br)c(C)n23)cc1,2,4,-2,.,-28,2,.
OCC1OC(n2cnc3c(NCc4ccco4)ncnc32)C(O)C1O (stereo unspecified),.,104*,70*,.,76*,.,-13%
C[C@@H]1CN([C@@H](C)CO)C(=O)c2cc(NC(=O)c3ccncc3)ccc2O[C@H]1CN(C)Cc1ccc(Cl)c(Cl)c1,-1,17,20[16.7 µM],-20,.,3,.
CCN(CC)C(=O)CN1C(=O)C(=O)c2ccccc21,-1,30,19,-2,54*,-2,-9%
CN(C)c1ccc2c(c1)[C@H]1C[C@@H](CC(=O)NCc3ccccc3)O[C@@H](CO)[C@H]1O2,0,2,-23[16.7 µM],-6,3,-7,.
O=C(CN1C(=O)C(=O)c2ccccc21)c1ccc(Cl)cc1,-2,14,-9,-8,60*,-8,-8%
COc1ccc2c3c(n(C)c2c1)[C@H](CO)N(C(=O)Nc1ccc(F)cc1)CC31CN(C(=O)Nc2c(C)noc2C)C1,-1,.,5[16.7 µM],-27,7,.,.
CCN1/C(=C/C(C)=C/c2sc3ccccc3[n+]2CC)Sc2ccccc21,-13,102*,-13,-26,78*!,-98,2.2µM*
N#CC(=C1C=CC(=NO)C(Cl)=C1)c1ccccc1,1,73*,-242,.,51*,.,-2%
SMILES,CFTR F508del cor,PAX8 reporter,HIV Env fusion,GSIS activator,EWS-Fli inh,PGC1a acetyl inh,DNA binder FP
COC(=O)COc1ccc(-c2nccc(-c3ccccn3)n2)cc1,-1,4,?,-2,54*,.,4%
Cc1c(Cc2ccc3c(c2)OCO3)sc(NC(=O)C(C)(C)C)c1C#N,3,-11,.,0,55*,-10,-3%
CN(/N=C/c1ccco1)C1=NS(=O)(=O)c2ccccc21,-2,-1,-4,8,-7,7,.
O=C1CCC2S/C(=C/Nc3ccc(C(F)(F)F)cc3)C(=O)N12 (stereo unspecified),-1,72*,52,-8,86*,-17,-1%
COCC(=O)N1C[C@@H](C)[C@@H](OC)CN(C)C(=O)c2ccc(NC(=O)Nc3ccccc3)cc2OC[C@@H]1C,2,8,-1[16.7 µM],-3,6,11,.
O=C(COC(=O)Cn1cnc2ccccc21)NCCc1ccc(Cl)cc1,.,13,-35,.,.,-4,.
O=C(Nc1ccc2c(c1)OCO2)N1C[C@@H]2N[C@H](C1)C2c1ccc(C=Cc2ccccc2)cc1 (stereo partly specified),-7,-19,.,89*!,65*!,-8,-5%
CCCCNC1=CC(=O)C(=O)c2ccccc21,-5,?,-4,1,54*,.,2%
O=C(O)c1ccccc1C(=O)Nc1ccc(Oc2cccc3ccccc23)cc1,-3,26,45,5,86*,.,-9%
Cc1ccccc1S(=O)(=O)N1CC[C@H]2[C@H](CO)Nc3ccc(-c4ccc(C#N)cc4)cc3[C@H]21,0,-24,.,19,8,9,.
CCS(=O)(=O)Nc1ccc2c(c1)C(=O)N(C)[C@H]1CC[C@H](CC(=O)Nc3ccc(Cl)cc3)O[C@@H]1CO2,1,9,.,1,4,1,.
COc1ccc(N=CC2=C(O)c3ccccc3C2=O)c(OC)c1,.,.,.,.,.,5,.
C[C@H](CO)N1C[C@H](C)[C@H](CN(C)C)OCc2cn(nn2)CCCC1=O,2,-11,.,-7,0,1,.
CCCCCCC(=O)Nc1ccc(C(=O)N/N=C/c2cccnc2)cc1,.,12,3,16,.,-417,.
Cc1ccccc1N=CC1=C(O)c2ccccc2C1=O,-2,-16,-28,3,77*,3,-11%
COCC(=O)N1[C@H](CN(C)C(=O)c2ccncc2)[C@@H](c2ccccc2)[C@@H]1CO,-1,-4,.,3,3,-5,.
